Measurements published in PubChem BioAssay AID687001 (Broad Institute, 2013).
Results with a measured potency or affinity are listed apart. Active and inactive are the calls of the source.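 How the source made its calls: active means signal-lowering compounds whose fitted half-maximal concentration is at or below twice the top tested dose in every run; inconclusive means runs disagree, flat 30 to 70% inhibition, or poor curve fit; inactive means the rest.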

What follows are compounds tested against Protein S100-A4 (Homo sapiens) (UniProt P26447) (assay: S100A4-myosin IIA binding inhibitor potency, dose response, biochemical, fluorescence polarization, cherry-picked hits (AID 687001)). Details: FP, S100A4/TAMRA-myosin IIA peptide binding; series mostly up to 11 µM.
Sequence of Protein S100-A4 (Homo sapiens) (P26447 whole entry, looked up): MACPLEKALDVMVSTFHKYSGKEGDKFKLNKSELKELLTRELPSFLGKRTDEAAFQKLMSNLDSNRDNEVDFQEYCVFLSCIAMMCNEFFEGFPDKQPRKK

outcome, inactive:
C[C@@H]1CN([C@@H](C)CO)C(=O)c2cc(C#CCc3ccccc3)cnc2O[C@@H]1CN(C)CC1CC1, COc1ccccc1Nc1cc(C)nc(Nc2ccccc2OC)n1, COc1ccc(Cl)cc1-c1cc(C(=O)N[C@H](C)c2ccccc2)[nH]n1, C[C@@H]1CN([C@H](C)CO)S(=O)(=O)c2ccc(C#CCN(C)C)cc2O[C@@H]1CN(C)CC1CC1, CCC(=O)N[C@@H]1CC[C@H](CCNC(=O)Nc2ccc(C(F)(F)F)cc2)O[C@H]1CO, NC(=O)c1cc(S(=O)(=O)Nc2cccc(Cl)c2)cs1, COc1cccc(CNC(=O)C2CCCN(S(=O)(=O)c3ccc4c(c3)C(C)(C)C(=O)N4C)C2)c1 (centres undefined), C[C@@H]1CN([C@H](C)CO)C(=O)c2cc(NC(=O)Nc3ccc(C(F)(F)F)cc3)ccc2O[C@@H]1CN(C)C(=O)Nc1ccc(C(F)(F)F)cc1, Cc1cc2cc(CNC(=O)Nc3cccc(Cl)c3)ccc2n1C, COc1ccccc1N(C)S(=O)(=O)c1ccc(C(=O)NCC2CCCCC2)cc1, COc1ccc(C2=NN(CCC(=O)NC3CCC(C)CC3)C(=O)CC2)cc1 (centres undefined), C[C@H](CO)N1C[C@H](C)[C@@H](CN(C)S(=O)(=O)c2cccs2)OCCCC[C@H](C)Oc2ccc(NS(C)(=O)=O)cc2C1=O, O=C(C[C@H]1C[C@@H]2c3cc(NC(=O)c4cccnc4)ccc3O[C@@H]2[C@H](CO)O1)NCc1ccncc1, CC(C)(C)OC(=O)C[C@H]1C/C=C\C[C@H](CC(=O)N[C@H](CO)Cc2ccccc2)C(=O)N[C@H](Cc2ccccc2)COC1=O, CCC(=O)N1C[C@H](O)COC[C@H]2O[C@H](CC(=O)NCc3cc(F)cc(F)c3)CC[C@@H]21, COc1ccc(C)cc1NC(=O)CN1CCN(c2ccccn2)CC1, CC1CCN(C(=O)c2[nH]cnc2C(=O)N[C@@H](C)C(=O)OCc2ccccc2)CC1, C[C@H]1CN([C@@H](C)CO)S(=O)(=O)c2ccc(C3=CCCCC3)cc2O[C@H]1CN(C)Cc1ccccc1, CCCC(=O)Nc1ccc2c(c1)OC[C@@H](C)N(Cc1ccc(-c3ccccn3)cc1)C[C@H](C)[C@H](OC)CN(C)C2=O, Oc1ccc(-c2cc(-c3ccc(O)cc3)nc(-c3ccccc3)n2)cc1, Cc1ccc(S(=O)(=O)N[C@H]2C=C[C@H](CC(=O)O)O[C@@H]2CO)cc1, O=C1O[C@@H](c2ccccc2)C[C@@H](O)C(=O)CCCCc2ccccc21, O=C(NCc1cc([N+](=O)[O-])ccc1O)c1cccnc1Sc1ccccc1, COc1ccc(NC(=O)CN(C)C(=O)c2ccc(N3CCCC3)c([N+](=O)[O-])c2)cc1, C[C@@H]1CN([C@@H](C)CO)C(=O)CCCn2cc(nn2)CO[C@H]1CN(C)S(=O)(=O)c1ccc(Oc2ccccc2)cc1, COCCN(C(=O)CSc1nc2ccc(OC)cc2[nH]1)c1c(N)n(Cc2ccccc2)c(=O)[nH]c1=O, CN1CCc2c(sc(NC(=O)C3COc4ccccc4O3)c2C(N)=O)C1 (centres undefined), Cc1ccc(CCNC(=O)c2ccc(CS(=O)(=O)c3ccccc3C)o2)cc1, O=C(C[C@H]1CC[C@H](NC(=O)Nc2ccccc2F)[C@@H](CO)O1)NCc1ccc(-c2ccccc2)cc1, Cc1ccc(S(=O)(=O)N2CCOCC2)cc1NC(=O)COC(=O)Cc1cccs1, Cc1cccc(S(=O)(=O)N2C[C@@H]3[C@H](c4ccccc42)[C@H](CO)N3CC2CCOCC2)c1, O=C(C[C@H]1CC[C@@H]2[C@H](COC[C@H](O)CN2C(=O)Nc2ccc3c(c2)OCO3)O1)N1CCN(c2ccccc2)CC1, CCC1CN(C(=O)N2CCC(C(=O)NCCc3ccc(OC)c(OC)c3)CC2)c2ccccc2O1 (centres undefined), COc1ccc(N2CC(C(=O)Nc3ccccc3N3CCCC3)CC2=O)c(OC)c1 (centres undefined), C[C@H]1CN([C@@H](C)CO)C(=O)c2cc(NC(=O)CCCCCC(=O)Nc3ccccc3N)ccc2O[C@H]1CN(C)S(=O)(=O)c1cccs1, Nc1nc(SCC(=O)c2ccc(Cl)cc2)c2ncn(C3OC(CO)C(O)C3O)c2n1 (centres undefined), COc1ccc(NC(=O)N(C)C[C@H]2Oc3c(NC(=O)NC4CCCCC4)cccc3C(=O)N([C@H](C)CO)C[C@H]2C)cc1, CN(C)S(=O)(=O)c1ccc(Cl)c(C(=O)NNC(=O)Cn2ccc(C(F)(F)F)n2)c1, O=[N+]([O-])c1ccccc1CN1CCN(S(=O)(=O)Cc2ccccc2)CC1
